According to PubChem BioAssay AID2284197 (EPA ToxCast):
The source made the active and inactive calls. How the source made its calls: active means hit-call score of the fitted dose curve at least 0.9, where 1 is the maximum; inactive means score below 0.9.

The compounds below were run against human Thyroid Hormone Receptor Alpha (TRa) Agonism, THRA (gene 7067) (UniProt P10827) (assay: ERF_TW_NR_COA_hTHRA: Eurofins (ERF) Nuclear Receptor (NR) Functional Coactivator Assay for human Thyroid Hormone Receptor Alpha (TRa) Agonism).
Chain of human Thyroid Hormone Receptor Alpha (TRa) Agonism, THRA (gene 7067) (P10827 whole entry, looked up): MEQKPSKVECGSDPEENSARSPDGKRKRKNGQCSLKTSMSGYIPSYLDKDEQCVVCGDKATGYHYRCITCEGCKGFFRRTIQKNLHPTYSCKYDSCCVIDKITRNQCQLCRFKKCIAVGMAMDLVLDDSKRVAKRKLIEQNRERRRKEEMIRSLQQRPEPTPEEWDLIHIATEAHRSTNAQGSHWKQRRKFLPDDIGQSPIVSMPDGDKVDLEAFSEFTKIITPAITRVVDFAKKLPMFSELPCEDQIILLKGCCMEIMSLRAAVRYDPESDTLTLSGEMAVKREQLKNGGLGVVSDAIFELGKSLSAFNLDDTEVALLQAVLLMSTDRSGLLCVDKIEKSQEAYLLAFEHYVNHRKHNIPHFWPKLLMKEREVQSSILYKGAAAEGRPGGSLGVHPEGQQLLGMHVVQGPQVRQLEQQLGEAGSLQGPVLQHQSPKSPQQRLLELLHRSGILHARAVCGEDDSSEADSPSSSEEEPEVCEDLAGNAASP
Experimental: ERF_TW_NR_COA_hTHRA is a biochemical, single-readout assay that uses extracted gene-proteins in a cell-free assay. Measurements were taken 0.5 hour after chemical dosing in a 96-well plate. See TRalpha Human Thyroid Hormone NHR Functional Agonist Coactivator Assay, Panlabs.ERF_TW_NR_COA_hTHRA is an assay component calculated from the ERF_TW_NR_COA_hTHRA assay. It is designed to measure TR-FRET using a type of inducible reporter as detected by fluorescence intensity of 7-hydroxy-coumarin with FRET: TR-FRET technology.Data from the assay component ERF_TW_NR_COA_hTHRA_Agonist was analyzed at the assay endpoint, ERF_TW_NR_COA_hTHRA_Agonist, in the positive analysis fitting direction relative to DMSO as the negative control and baseline of activity. Using a type of agonist, gain-of-signal activity can be used to understand changes in protein-protein interaction as they relate to gene THRA. […]
Test compound and/or vehicle is incubated with the 0.25 nM TR alpha LBD-GST and coactivator peptide for 30 minutes at RT. Determination of the amount of complex formed is read spectrofluorimetrically (excitation: 337 nm, emission: 520/490 nm). Test compound-induced increase of fluorescence by 50 percent or more relative to the 0.1 uM T3 response indicates possible TR alpha receptor agonist activity.
O=C(/C=C/c1ccc(O)cc1)CC(=O)/C=C/c1ccc(O)cc1 was tested, and the outcome was “inactive”. With COc1cc(CCC(=O)CC(=O)CCc2ccc(O)c(OC)c2)ccc1O the outcome was “inactive”.
